From PubChem
An excerpt weighted towards active compounds, which were near 5.1% of everything screened.
CRFBP-R2 block = antagonists of CRF-binding protein/CRF-R2 receptor complex; hit rate 0.59% among 350,000; HEK293 CRF-R2/CRF-BP, CRF-induced calcium fluorescence; AID 588475; inhibition, % at 11.8 µM;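 active = inhibition of the ligand-induced calcium signal above about 50% at the single tested concentration, limit read from the data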
MPTP block = permeability transition pore inhibition. isolated mouse mitochondria, Ca2+ swelling absorbance, 30 min. inhibition, % at 10 µM. hit rate 1.4% among 360,000;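 active = inhibition of 50% or more, scaled per plate between neutral and stimulator controls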;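 also: 0% = DMSO wells given calcium and 100% = 1 mM EGTA wells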
TMEM16A inh = mouse TMEM16A channel inhibition, primary screen; HEK293 TMEM16A/YFP iodide influx fluorescence, ionomycin; normalized B-score (activity score, 25-100; higher = stronger inhibition) at 10 µM; hit rate 1.2% among 310,000; AID 588511;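 active = ratio plate-corrected score three or more library SD toward inhibition, starting fluorescence score within five deviations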;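 also: score derived from kinetic fluorescence span divided by baseline fluorescence per well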
Target sequence (Q8BHY3 whole entry, looked up): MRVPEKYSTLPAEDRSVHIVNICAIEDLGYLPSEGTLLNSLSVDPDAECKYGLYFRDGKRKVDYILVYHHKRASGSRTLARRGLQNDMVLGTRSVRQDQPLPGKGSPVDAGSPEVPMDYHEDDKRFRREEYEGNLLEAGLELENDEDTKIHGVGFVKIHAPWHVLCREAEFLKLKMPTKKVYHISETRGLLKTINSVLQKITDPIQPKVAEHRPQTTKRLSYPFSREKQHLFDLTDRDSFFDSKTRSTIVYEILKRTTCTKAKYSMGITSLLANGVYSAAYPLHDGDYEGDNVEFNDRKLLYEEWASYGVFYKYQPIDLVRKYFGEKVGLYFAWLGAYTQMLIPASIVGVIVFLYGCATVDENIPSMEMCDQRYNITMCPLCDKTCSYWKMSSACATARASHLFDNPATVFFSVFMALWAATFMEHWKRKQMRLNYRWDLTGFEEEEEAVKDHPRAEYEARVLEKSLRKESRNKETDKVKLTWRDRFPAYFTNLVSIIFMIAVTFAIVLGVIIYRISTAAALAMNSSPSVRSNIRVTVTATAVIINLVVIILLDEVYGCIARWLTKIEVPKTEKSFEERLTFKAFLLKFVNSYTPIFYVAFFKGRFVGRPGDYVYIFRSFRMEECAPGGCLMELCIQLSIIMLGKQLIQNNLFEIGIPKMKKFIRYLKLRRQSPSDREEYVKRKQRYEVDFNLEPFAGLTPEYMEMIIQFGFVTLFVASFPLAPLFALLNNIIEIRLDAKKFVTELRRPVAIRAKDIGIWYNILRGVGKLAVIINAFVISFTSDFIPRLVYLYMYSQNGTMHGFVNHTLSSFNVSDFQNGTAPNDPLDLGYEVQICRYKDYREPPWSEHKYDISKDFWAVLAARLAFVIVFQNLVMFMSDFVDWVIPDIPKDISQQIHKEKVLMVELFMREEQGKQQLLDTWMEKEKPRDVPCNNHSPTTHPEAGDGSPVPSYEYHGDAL
CRFR2-BP ag = agonists of human CRF-binding protein/CRF-R2 receptor complex. HEK293 CRF-R2/CRF-BP, calcium dye fluorescence (FLIPR); percent of saturating CRF peptide response. activation, % at 13.2 µM. hit rate 0.46% among 350,000. AID 588473;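 active = activation of at least 50%, plus an integration ratio under a set limit after plate pattern correction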;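 also: plate controls were neutral control wells without compound for no effect and CRF at EC100 for full effect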
NR3A LBD binder = modulators (binders) of human NR3A ligand-binding domain; NR3A LBD differential scanning fluorimetry, Tm shift; 0% = protein alone, 100% = glycine-bound protein; Tm shift relative to glycine control, % at 25 µM; hit rate 2.5% among 340,000; AID 1259313;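 active = melting temperature shift of at least 10% of the positive control shift, at one fixed dose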
ANO1 activ = mouse TMEM16A channel activation, primary screen; AID 623877; hit rate 0.3% among 340,000; B-score at 10 µM; HEK293 TMEM16A/YFP-H148Q/I152L, iodide quench fluorescence; hits give low values;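 active = fluorescence-ratio B-score plate-corrected deviation score at least 3 library SD below zero, with starting fluorescence score within 5 deviations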;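 also: channel opened by trigger with iodide after compound preincubation; score built on the fluorescence ratio of max minus min over baseline; more negative score means more quench and so TMEM16A activation or potentiation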
* marks the source's active call; other numbers are inactive results; i = inactive; / = no result given.

SMILES	CRFBP-R2 block	MPTP block	TMEM16A inh	CRFR2-BP ag	NR3A LBD binder	ANO1 activ
O=C(N/N=C/c1c[nH]c2ccccc12)c1ccn[nH]1	17	-3	i	-4	11*	i
CCOC(=O)Nc1cc2c(c(N)n1)N=C(c1ccccc1)CN2	-80	-1	/	65*	7	i
Cc1ccc(S(=O)(=O)NCCNC(=O)c2ccccc2)cc1	7	-2	i	20	0	i
CCOC(=O)c1c(-c2ccc(C)cc2)csc1NC(=O)/C(C#N)=C/c1ccc(O)c(OC)c1	-190	11	/	195*	20*	i
O=C(N/N=C/C=C/c1ccccc1[N+](=O)[O-])c1ccncc1	-7	1	i	-1	-1	i
Cc1cc(C)n2nc(C(=O)N/N=C/c3cccc(Cl)c3)nc2n1	6	0	i	0	12*	i
Cc1ccc(Cl)cc1N1CCN(C(=O)Cc2c(C(=O)O)[nH]c3ccccc23)CC1	58*	2	i	-2	-1	i
COc1ccc(-c2cnnc(N/N=C/c3ccc(-c4ccc([N+](=O)[O-])cc4)o3)n2)cc1	16	0	/	-1	19*	i
O=C1CC(SC(=NCc2ccc3c(c2)OCO3)Nc2ccccc2)C(=O)N1c1ccccc1 (configuration not stated)	5	-6	i	3	3	i
CC1CCCCC1NC(=O)/C(C#N)=C/c1ccc(F)c(F)c1 (configuration not stated)	-1	28	i	3	-2	i
Oc1c(C=C2N=c3ccccc3=N2)sc(=S)n1-c1ccc2ccccc2c1	-4	34	i	2	17*	i
Cc1c(OCC(=O)N(C)c2ccccc2)ccc2c3c(c(=O)oc12)CCC3	2	0	i	-1	-1	i
Nc1c(N=Nc2ccccc2F)c(=O)[nH]n1-c1ccccc1	-12	-3	i	1	12*	i
O=C1C2C3C=CC(c4ccccc4)(C2C(=O)N1c1cccc(Cl)c1)C1C(=O)N(c2cccc(Cl)c2)C(=O)C31 (configuration not stated)	-68	0	i	26	23*	i
COc1ccccc1/C=[N+](\[O-])C1SC(=S)N(C)C1(C)C (configuration not stated)	7	0	i	-3	1	i
COc1cccc(NC(=O)Nc2nnc(COCCO)s2)c1	/	0	/	/	/	/
COc1cc(/C=C/c2ccc3c(Br)cc(Br)c(O)c3n2)ccc1O	1	6	i	1	16*	i
CCOC(=O)c1cccc(NC(=O)Nc2ccc(OCC)cc2)c1	9	12	i	2	20*	i
N#C/C(=C(/O)c1ccc(Br)s1)c1nc2ccccc2[nH]1	24	3	i	1	-1	i
COc1cc(/C=N/NC(=O)c2cc(-c3cccc(Br)c3)nc3ccccc23)cc(OC)c1O	-3	5	i	-1	13*	i
CCOc1ccc(NC(=O)[C@@H](NC(=O)OCc2ccccc2)[C@@H](C)CC)cc1	11	0	i	0	-6	i
O=c1[nH]c(=O)n(Cc2ccco2)c2c1C(C(F)(F)F)(C(F)(F)F)N=C(CCc1ccccc1)N2	-4	7	i	0	2	i
O=C(NCc1ccccn1)Nc1cccc(Cl)c1Cl	12	0	i	0	1	i
Cc1c(C(=O)NCc2ccc([N+](=O)[O-])cc2)sc(=O)n1Cc1ccc2c(c1)OCO2	/	0	/	/	/	/
O=C1NC(=S)S/C1=C\c1ccc(SCc2ccco2)o1	15	13	i	2	-3	i
SMILES	CRFBP-R2 block	MPTP block	TMEM16A inh	CRFR2-BP ag	NR3A LBD binder	ANO1 activ
CN(C)S(=O)(=O)c1ccc(NCC2COc3ccccc3O2)c([N+](=O)[O-])c1 (configuration not stated)	-31	1	i	7	-4	i
O=C(CC[C@H]1O[C@@H](n2ccc(=O)[nH]c2=O)[C@H](O)[C@@H]1O)N[C@H](Cc1ccccc1)C(=O)NCc1ccc2c(c1)OCO2	/	-1	/	/	/	/
COc1ccc(C(=O)Nc2cc(C(C)=O)c(/C=C/N(C)C)oc2=O)cc1	-178	0	i	155*	-1	i
CCOC(=O)CCSc1nc(C)c2cc(OC)ccc2n1	1	1	i	0	-1	i
CCSC1=N/C(=C\c2ccc3c(c2)OCO3)C(=O)S1	-25	1	i	4	3	i
C[C@@]12CCC=C[C@H]1[C@H](c1ccccc1Br)N(Cc1ccccc1)C2=O	19	0	/	-2	-1	i
NC(=S)NNC(=O)C12CC3CC(CC(C3)C1)C2	-26	10	i	125*	1	i
CCC(Oc1ccccc1)C(=O)OCC(=O)N(CC)c1c(N)n(Cc2ccccc2)c(=O)[nH]c1=O (configuration not stated)	1	1	i	1	2	i
Cc1nc2nc(SCC(=O)c3cccc([N+](=O)[O-])c3)[nH]c2cc1Br	67*	22	i	-1	1	i
CC(=O)c1ccc(NC(=O)c2ccc(NC(=O)c3ccco3)cc2)cc1	0	0	i	0	13*	i
COC(=O)N/N=C/c1ccc(OC(=O)/C=C/c2ccco2)cc1	9	2	i	-4	11*	i
Cc1ccc(S(=O)(=O)Nc2cc3c(C(=O)Nc4ccccc4)c(C)oc3c3ccccc23)cc1	-5	15	i	1	12*	i
OC(CN1CCN(c2ccccn2)CC1)Cn1c2ccc(Cl)cc2c2cc(Cl)ccc21 (configuration not stated)	-24	5	i	1	19*	i
Cc1cccnc1NC(=O)C(C)Oc1ccccc1 (configuration not stated)	80*	1	i	0	1	i
COc1ccc(OC)c(S(=O)(=O)N/N=C(/C)c2ccc3c(c2)OCO3)c1	1	-2	i	0	2	i
CCN(CC)CCNc1ccnc2cc(Cl)ccc12	-10	14	i	1	0	i
Cn1c(NCC(O)CO)nc2c1c(=O)n(Cc1ccc(Cl)c(Cl)c1)c(=O)n2C (configuration not stated)	-18	-1	i	2	17*	i
COC1=C(Nc2ccc(O)cc2)C(=O)c2ccccc2C1=O	31	-8	i	-1	1	i
O=C(NN1C(=O)/C(=C/c2ccc(O)cc2)SC1=S)c1cccc(O)c1	-10	2	i	23	10	i
CN(C(=O)Cc1noc2ccccc12)c1ccccc1	10	0	i	2	12*	i
CN(C)CCCN(C(=O)COc1ccccc1)c1nc2ccc(Cl)cc2s1	-9	0	i	10	-3	-6*
